From PubChem BioAssay AID1711 (National Center for Advancing Translational Sciences (NCATS), 2009)
Inconclusive results are not listed. Values without a mark were called inactive. Activity calls are given as the source filed them. The call rests on the fitted dose curve; in most records, active means well fitted curve in the direction sought with a large enough effect; inconclusive means small, poorly fitted or top-dose-only effect, or another doubt; inactive means no such curve, though single readings can be large or run the other way.

biological target: Caspase-1 (Homo sapiens) (UniProt P29466); assay: Concentration-Response Counterscreen for Tau: Redox Active Inhibitors of Caspase-1; conditions: purified caspase-1, Ac-WEHD-AFC fluorescence kinetic; series mostly up to 40.6 µM; activity change, negative = inhibition: at the top concentration
Excerpt: NIH Molecular Libraries Probe Production Network [MLPCN] NIH Chemical Genomics Center [NCGC] MLPCN Grant: X01 MH083262-01 Assay Provider: Carlo Ballatore, University of Pennsylvania NCGC Assay Overview: The microtubule-associated protein tau is an abundant protein in the axons of neurons that stabilizes microtubules. With its ability to modulate microtubule dynamics, tau contributes directly or indirectly, to key structural and regulatory cellular functions. Particularly important is the influence tau exerts on axonal transport, which allows signaling molecules, trophic factors and other essential cellular constituents to travel along the axons. Under pathological conditions, tau becomes sequestered into insoluble aggregates called neurofibrillary tangles. This phenomenon is believed to have pathological consequences by promoting axonal transport deficits that ultimately lead to synaptic dysfunction and neuronal loss. To examine the selectivity of tau fibrillization inhibitors, compounds were tested in an in vitro assay for caspase-1 activity. This assay is a counterscreen for tau fibrillization inhibitors to identify non-specific oxidizing agents; an active site cysteine in caspase-1 must remain in a reduced state and the enzyme is inactivated by oxidative compounds. Caspase-1 activity was monitored using a profluorescent substrate that upon enzymatic cleavage yields a fluorescent probe that is detectable at 405 nm excitation and 525 nm emission. Scheer, J. M., Wells, J. A., and Romanowski, M. J. (2005) Protein Expression and Purification 41, 148-153.
NCGC Assay Protocol Summary: Caspase-1, kindly provided by Dr. James Wells (University of California, San Francisco), was purified and assayed at 100 nM in buffer containing 50 mM HEPES pH 7.5, 50 mM KCl, 200 mM NaCl, and 0.1% CHAPS. Caspase-1 was dispensed at 3 uL/well into black solid 1536-well plates and incubated 5 min with various concentrations of test compound, with subsequent addition of 1 ul/well Ac-WEHD-AFC substrate (20 uM final concentration). Within 1 minute of substrate addition, fluorescence intensity (405 nm excitation and 525 nm emission) was measured on a ViewLux (PerkinElmer) every 30 s for 10 min. The first 3 minutes of fluorescence values were linear and used to calculate the slope of substrate conversion as a measure of enzyme activity.

Chain of Caspase-1 (Homo sapiens) (P29466 whole entry, looked up): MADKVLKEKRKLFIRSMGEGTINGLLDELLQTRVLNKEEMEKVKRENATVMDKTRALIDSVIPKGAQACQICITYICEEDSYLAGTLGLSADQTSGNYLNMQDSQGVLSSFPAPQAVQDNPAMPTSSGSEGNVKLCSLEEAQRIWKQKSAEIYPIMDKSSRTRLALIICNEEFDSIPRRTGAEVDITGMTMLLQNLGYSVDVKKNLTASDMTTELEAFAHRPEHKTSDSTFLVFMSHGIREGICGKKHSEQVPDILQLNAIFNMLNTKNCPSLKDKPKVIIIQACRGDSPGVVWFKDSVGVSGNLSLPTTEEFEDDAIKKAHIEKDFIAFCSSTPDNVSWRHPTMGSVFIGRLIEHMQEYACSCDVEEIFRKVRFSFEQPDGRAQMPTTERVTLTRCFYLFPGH

| Compound | activity change, negative = inhibition | Potency |
| --- | --- | --- |
| Nc1scc2c(C(=O)O)nn(-c3ccccc3)c(=O)c12 | -14.5% |  |
| CCOC(=O)c1ccc(-n2nc(C(=O)OCC)c3csc(N)c3c2=O)cc1 | -20.3% |  |
| Nc1nn(-c2ccccc2)c(=O)c2c(N)scc12 | -11.3% |  |
| CCOC(=O)c1nn(-c2ccccc2)c(=O)c2c(NC(C)=O)scc12 | -13.9% |  |
| COc1ncc(-c2ccccc2)cc1N |  | 15.8 µM (active) |
| Nc1scc2c(C(=O)N3CCOCC3)nn(-c3ccccc3)c(=O)c12 | -10% |  |
| CCOC(=O)c1nn(-c2ccc(Cl)c(Cl)c2)c(=O)c2c(N)scc12 | -2.84% |  |
| CCOC(=O)c1nn(-c2ccc(F)cc2)c(=O)c2c(N)scc12 | -19.8% |  |
| Nc1scc2c(CO)nn(-c3ccccc3)c(=O)c12 | -19.2% |  |
| CCOC(=O)c1nn(-c2ccc(C)c(C)c2)c(=O)c2c(N)scc12 | 1.88% |  |
| CCOC(=O)c1nn(-c2ccc(OC)cc2)c(=O)c2c(N)scc12 |  | inactive |
| CC(=O)Nc1sc(C)c2cnn(-c3ccccc3)c(=O)c12 | -3.22% |  |
| CCOC(=O)c1nn(-c2ccccc2F)c(=O)c2c(N)scc12 | 7.77% |  |
| CCOC(=O)c1nn(-c2ccccc2)c(=O)c2c(NC(=O)c3ccccc3)scc12 | -8.05% |  |
| CCOC(=O)c1nn(-c2ccccc2)c(=O)c2c(N)sc(C)c12 | -9.73% |  |
| CCOC(=O)c1nn(-c2ccccc2)c(=O)c2c(N)scc12 | -11% |  |
| CCOC(=O)c1nn(-c2cccc(C(F)(F)F)c2)c(=O)c2c(N)scc12 | -16.5% |  |
| CCOC(=O)c1nn(-c2ccc(C)cc2)c(=O)c2c(N)scc12 | -3.58% |  |
| Nc1cc(-c2ccccc2)c[nH]c1=O |  | 7.94 µM (active) |
